An excerpt weighted towards active compounds, which were near 2.1% of everything screened.
PrPC TRFRET: inhibitors of human cell surface prion protein PrPC, primary screen, cell-based, TR-FRET; Major prion protein (Homo sapiens), P04156; TR-FRET read-out; 370,000 compounds, 0.43% hits; inhibition, % at 13.8 µM; in the data active means inhibition above about 24%; further: 0% = median of the test wells and 100% = reference compound wells
DUSP3 inh: VHR1 phosphatase inhibitors, primary screen, biochemical, absorbance, uHTS | 290,000 compounds, 0.52% hits | recombinant VHR phosphatase, pNPP absorbance | inhibition, % at 13.3 µM | Dual specificity protein phosphatase 3 (Homo sapiens), P51452; in the data active means inhibition above about 50%
Target sequence (P51452 whole entry, looked up): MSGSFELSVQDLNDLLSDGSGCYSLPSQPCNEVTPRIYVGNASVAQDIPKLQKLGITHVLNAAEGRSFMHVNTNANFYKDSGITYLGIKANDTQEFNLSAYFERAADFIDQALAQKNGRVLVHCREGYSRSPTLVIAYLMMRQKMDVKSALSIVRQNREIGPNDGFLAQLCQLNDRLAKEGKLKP
BJeLR viability: MLPCN primary cell-based screen for lethality selective to Ras in HRASV12 cells | BJeLR (HRASV12) viability, CellTiter-Glo ATP luminescence, 48 h | inhibition, % (concentration not given with the values) | 300,000 compounds, 0.17% hits; in the data active means inhibition above about 50%
PfHsp40 yeast: rescue of yeast from PfHsp40 toxicity, primary screen, S. cerevisiae, ATP luminescence | 340,000 compounds, 0.68% hits | S. cerevisiae expressing PfHsp40, growth rescue | growth rescue, % at 12.5 µM; in the data active means growth rescue above about 28%, passing the limit was not always enough;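 further: yeast W303a lacking pdr1 and pdr3 grown in galactose medium; growth measured after three days at 30 °C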
PrP 5UTR inh: inhibition of PrP 5' UTR reporter expression. cell-based PrP 5' UTR mRNA reporter, plate reader. inhibition, % (concentration not given with the values). 340,000 compounds, 0.35% hits; in the data active means inhibition above about 52%; further: 0 = median of the neutral control wells
MazF activator: activators of E. coli MazEF toxin-antitoxin RNase, primary screen, biochemical, fluorescence, uHTS | Endoribonuclease toxin MazF (Escherichia coli (strain K12)), P0AE70 | FAM/BHQ RNA-DNA oligo cleavage fluorescence, 5 h | activation, % at 20 µM | 350,000 compounds, 0.32% hits | AID 504720, 2011; in the data active means activation above about 50%
Target sequence (P0AE70 whole entry, looked up): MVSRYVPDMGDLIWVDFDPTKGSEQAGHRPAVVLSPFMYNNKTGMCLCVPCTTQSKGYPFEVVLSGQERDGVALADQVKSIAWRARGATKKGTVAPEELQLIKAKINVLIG
Numbers without * were called inactive; i = inactive; / = no result given; + = active, no number.

SMILES	PrPC TRFRET	DUSP3 inh	BJeLR viability	PfHsp40 yeast	PrP 5UTR inh	MazF activator
CSc1nnc(NC(=O)c2ccc3c(c2)OCO3)s1	-2	1	9	2	63*	0
O=C(CSc1nc2ccccc2c(=O)n1-c1ccc(F)cc1)NC1CCS(=O)(=O)C1 (configuration not stated)	0	/	/	-1	-14	-1
O=C(CSCCO)Nc1ccc([N+](=O)[O-])cc1	1	52*	2	0	-38	5
COc1ccccc1N1CCN(C(=O)/C=C/c2ccccc2)CC1	-6	53*	4	0	-11	0
Nc1nc(CSc2n[nH]c(-c3ccccc3)n2)nc(Nc2ccccc2)n1	-4	-2	0	68*	-10	2
COc1ccccc1NC(=O)NNC(=O)c1cc2ccccc2cc1O	0	15	-17	8	-19	0
CC(C)/C=C(/C(=O)c1ccc(Cl)cc1Cl)n1cncn1	1	-3	2	399*	-10	3
COC(=O)C(NC(=O)C(NC(=O)C1CCC(C)CC1)C(C)C)C(C)C (configuration not stated)	-3	/	-24	-1	-8	2
COC(=O)C1=C(C)N(C)C(=NCc2ccc(C(F)(F)F)cc2)NC1c1ccccc1C(F)(F)F (configuration not stated)	3	/	/	/	/	/
Clc1ccc(-c2nnc3sc(-c4ccc(Br)o4)nn23)c(Cl)c1	-3	12	-20	-1	-13	-63
CC(NC(N)=O)C12CC3CC(CC(C3)C1)C2 (configuration not stated)	0	-4	-7	0	2	-12
Cc1cc(C)cc(N(CCC#N)C(=O)COC(=O)C2CCN(c3ccc(C(F)(F)F)cn3)CC2)c1	3	/	0	2	-2	-2
COc1ccc(C(=O)n2nc(-c3ccco3)nc2SC)cc1OC	-1	-5	-15	-1	-5	109*
CC(=O)C1=CN(CC2CCCCC2)CCC1=O	2	/	/	0	-17	-1
COc1ccc(C(C)(C)C)cc1NC(=O)COC(=O)c1ccc([N+](=O)[O-])o1	-27	24	0	532*	-9	0
O=S1(=O)c2ccc(N3CCN(Cc4ccccc4F)CC3)cc2Oc2ccccc2CN1Cc1cn(Cc2ccccc2C(F)(F)F)nn1	0	/	/	/	/	/
CCc1ccc(N(CC(=O)NCc2ccc3c(c2)OCO3)C(=O)c2csnn2)cc1	6	53*	0	-1	-6	-8
Cn1cc(C(=O)c2cccc(Cl)c2)cc1/C=N\O	5	23	5	30*	-23	6
CCCCNc1c(-c2ccc(-c3cccc(Cl)c3)cc2)nc2ccccn12	8	/	-2	207*	-31	-2
O=C1CC2(CCN(C(=O)C3CC(=O)N(c4ccc(F)cc4)C3)CC2)Oc2ccccc21 (configuration not stated)	6	/	-7	-1	-19	14
COc1ccccc1Nc1c([N+](=O)[O-])cc(C)cc1[N+](=O)[O-]	-3	8	5	0	-16	0
O=C(NC1CCSc2ccccc21)c1cccc(Br)c1 (configuration not stated)	6	-3	-6	94*	-15	-5
CC(C)c1cc(C(C)C)c(S(=O)(=O)N2CCC(C(=O)NCC3COCCO3)CC2)c(C(C)C)c1 (configuration not stated)	-11	/	/	/	/	/
CCN1CCN(c2cc(C)c3cc(NC(=O)c4ccc(C)c(C)c4)ccc3n2)CC1	-17	/	16	1	/	59*
Cc1cc(NC(=O)c2ccc(NS(=O)(=O)c3ccc(F)cc3)cc2)no1	-2	/	/	/	/	/
CCOc1cccc(CN2CCC(CCC(=O)NC3CC3)CC2)c1O	-13	51*	-10	-2	-8	-3
O=c1[nH]cnc2scc(-c3ccc(-c4ccccc4)cc3)c12	-4	33	-2	0	-54	83*

Screens as filed in PubChem BioAssay.
